According to PubChem BioAssay:
Activity calls are given as the source filed them.

Legend:
Albumin (Bos taurus) = Albumin (Bos taurus) (UniProt P02769); assay: compounds binding labelled BSA control protein – biochemical, small-molecule microarray, Alexa647 label, 635/667 nm fluorescence, artefact control for SMM control protein annotation, profiling panel (AID 1118); conditions: BSA-A647 binding, fluorescence 635 nm, higher = more signal;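 note: score merges 667 nm emission intensity and signal-to-noise per printed compound spot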
[1] = probe aXIP binding to arrayed compounds – biochemical, NeuroSMM set, 635/667 nm fluorescence, primary screen (AID 1119); conditions: small-molecule microarray, higher = more signal, called active from +8 up or from −8 down;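 note: probe is the protein aXip251-270 applied at 1 µg/mL to compound-printed slides; binding of probe to printed compounds measured as 667 nm fluorescence plus signal to noise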
[2] = probe aNOTCH3 binding on compound microarray – biochemical, small-molecule microarray, 635/667 nm fluorescence, primary screen (AID 1120); conditions: higher = more signal;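 note: probe is a biotin-tagged antibody raised against NOTCH3 rather than NOTCH3 protein; score merges spot fluorescence near 667 nm with spot signal to noise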
[3] = probe aNOTCH2 binding on compound microarray – biochemical, small-molecule microarray, 635/667 nm fluorescence, primary screen (AID 1121); conditions: higher = more signal;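 note: score merges feature fluorescence read at 667 nm with its signal to noise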
[4] = biological target: Carbonic anhydrase 2 (Homo sapiens) (UniProt P00918); assay: compounds binding carbonic anhydrase 2 – biochemical, small-molecule microarray, Alexa647-labelled CAII, profiling panel (AID 1122); conditions: CAII-A647 binding fluorescence, higher = more signal
[5] = COS7 lysate on small-molecule microarray, probe aHis, 635 nm (AID 1123); conditions: COS7 cell lysate, fluorescence, higher = more signal;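 note: z-score combines 667nm fluorescence intensity with signal-to-noise per printed compound spot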
[6] = probe aLAP1 signal on lysate-treated microarray – cell lysate, small-molecule microarray, COS7 lysate, primary screen (AID 1124); conditions: probe aLAP1, fluorescence, higher = more signal;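 note: lysate comes from COS7 cells expressing LAP1 and is applied at 0.3 µg/mL; score merges spot fluorescence near 667 nm with signal-to-noise over triplicate slides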
Sam68 (KHDRBS1) = assay: compounds binding KHDRBS1 protein – biochemical, small-molecule microarray, 635 nm fluorescence, primary screen (AID 1125); conditions: higher = more signal;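 note: score merges 667 nm channel intensity with signal to noise over triplicate slides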
[7] = system: Chordin-like protein 2 (CHRDL2); assay: compounds binding chordin-like 2 – biochemical, small-molecule microarray, 635 nm fluorescence, primary screen (AID 1126); conditions: fluorescence 635 nm, higher = more signal;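 note: printed compound slides probed with Chrdl2 protein at 4 µg/mL for 1 h at 4 C; score merges 667 nm emission intensity with signal to noise over three replicate slides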
[8] = biological target: Concanavalin-A (Canavalia ensiformis) (UniProt P02866); assay: compounds binding concanavalin A lectin – biochemical, small-molecule microarray, Alexa647 label, 635 nm, artefact control for SMM control protein annotation, primary screen (AID 1127); conditions: ConA-A647 binding fluorescence, higher = more signal;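 note: z combines 667 nm emission intensity with signal-to-noise across three replicate slides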
[9] = compounds binding Alexa647 anti-His antibody – biochemical, small-molecule microarray, 635 nm fluorescence, artefact control for SMM control protein annotation, primary screen (AID 1128); conditions: higher = more signal;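 note: score merges feature fluorescence with signal-to-noise for each printed compound spot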
[10] = system: Human papillomavirus type 1a E7 protein (residues 1-88); assay: HPV1a E7 small-molecule binders, primary screen, biochemical, small-molecule microarray, residues 1-88, 635 nm (AID 1129); conditions: small-molecule microarray binding, fluorescence 635 nm; higher = more signal
[11] = biological target: Focal adhesion kinase 1 (Homo sapiens) (UniProt Q05397); assay: PTK2 protein binding on printed compound slides – biochemical, small-molecule microarray, 635/667 nm fluorescence, BSA, DTT, primary screen (AID 1130); conditions: 635 nm fluorescence, higher = more signal;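 note: composite of spot emission at 667 nm and signal to noise over triplicate slides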
[12] = system: Fibrinogen (Alexa647-labelled); assay: Alexa647-fibrinogen binding to printed small molecules – biochemical, small-molecule microarray, 635/667 nm fluorescence, artefact control for SMM control-protein annotation, profiling panel (AID 1131); conditions: fibrinogen-A647 binding fluorescence, higher = more signal;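 note: z-score merges 667 nm fluorescence with per-spot signal-to-noise over triplicate slides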
[13] = biological target: Follistatin (Homo sapiens) (UniProt P19883); assay: FST protein binding to printed compounds – biochemical, small-molecule microarray, 635/667 nm fluorescence, primary screen (AID 1132); conditions: 635 nm fluorescence, higher = more signal
[14] = biological target: Fibroblast growth factor 2 (Homo sapiens) (UniProt P09038); assay: basic fibroblast growth factor binding to printed compounds – biochemical, small-molecule microarray, 635/667 nm fluorescence, primary screen (AID 1133); conditions: FGF2, fluorescence 635/667, higher = more signal
[15] = JC-1 mitochondrial potential readout, lung cancer cells – cell-based, A549, JC-1 fluorescence, basal, 24 h, 100 nL, profiling panel (AID 1138); conditions: higher = more signal;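 note: A549 lung adenocarcinoma cells under basal conditions with no added stimulus; test concentration not given here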
Lefty1 = Lefty1 protein binding to printed compounds – biochemical, small-molecule microarray, 635/667 nm fluorescence, primary screen (AID 1139); conditions: fluorescence 635/667, higher = more signal
[16] = system: wheat germ agglutinin (Triticum aestivum), Alexa647-labelled; assay: Alexa647-WGA lectin binding to printed small molecules – biochemical, small-molecule microarray, 635/667 nm fluorescence, artefact control for SMM control-protein annotation, profiling panel (AID 1140); conditions: WGA-A647 binding, 635 nm fluorescence, higher = more signal;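 note: score merges 667 nm feature emission with signal to noise over triplicate slides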
[17] = biological target: Luciferin 4-monooxygenase (Photinus pyralis) (UniProt P08659); assay: inhibition of purified Photinus pyralis luciferase – biochemical, luminescence, purified enzyme, 2006 set, primary screen (AID 1141); conditions: purified firefly luciferase, SteadyGlo luminescence, 30 min; higher = more signal, called active from +8 up or from −8 down;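 note: cell-free assay with purified firefly luciferase at 100 ng per well in PBS; test concentration not given here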
Sequence of Luciferin 4-monooxygenase (Photinus pyralis) (P08659 whole entry, looked up): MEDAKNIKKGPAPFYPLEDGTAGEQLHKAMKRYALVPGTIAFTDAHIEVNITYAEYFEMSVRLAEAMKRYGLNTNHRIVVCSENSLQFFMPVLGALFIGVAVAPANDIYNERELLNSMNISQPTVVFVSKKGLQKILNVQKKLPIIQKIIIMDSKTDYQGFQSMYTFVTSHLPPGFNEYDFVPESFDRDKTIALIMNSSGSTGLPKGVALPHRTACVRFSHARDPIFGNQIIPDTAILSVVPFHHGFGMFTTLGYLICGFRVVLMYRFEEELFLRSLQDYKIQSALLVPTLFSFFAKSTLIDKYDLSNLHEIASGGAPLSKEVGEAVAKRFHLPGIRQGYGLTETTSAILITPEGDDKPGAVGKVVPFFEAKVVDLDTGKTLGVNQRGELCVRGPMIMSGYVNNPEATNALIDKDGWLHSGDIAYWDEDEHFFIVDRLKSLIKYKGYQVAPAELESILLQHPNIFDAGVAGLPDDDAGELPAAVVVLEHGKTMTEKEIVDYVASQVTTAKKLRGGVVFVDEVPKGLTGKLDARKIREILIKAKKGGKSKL

Sequence of Albumin (Bos taurus) (P02769 whole entry, looked up): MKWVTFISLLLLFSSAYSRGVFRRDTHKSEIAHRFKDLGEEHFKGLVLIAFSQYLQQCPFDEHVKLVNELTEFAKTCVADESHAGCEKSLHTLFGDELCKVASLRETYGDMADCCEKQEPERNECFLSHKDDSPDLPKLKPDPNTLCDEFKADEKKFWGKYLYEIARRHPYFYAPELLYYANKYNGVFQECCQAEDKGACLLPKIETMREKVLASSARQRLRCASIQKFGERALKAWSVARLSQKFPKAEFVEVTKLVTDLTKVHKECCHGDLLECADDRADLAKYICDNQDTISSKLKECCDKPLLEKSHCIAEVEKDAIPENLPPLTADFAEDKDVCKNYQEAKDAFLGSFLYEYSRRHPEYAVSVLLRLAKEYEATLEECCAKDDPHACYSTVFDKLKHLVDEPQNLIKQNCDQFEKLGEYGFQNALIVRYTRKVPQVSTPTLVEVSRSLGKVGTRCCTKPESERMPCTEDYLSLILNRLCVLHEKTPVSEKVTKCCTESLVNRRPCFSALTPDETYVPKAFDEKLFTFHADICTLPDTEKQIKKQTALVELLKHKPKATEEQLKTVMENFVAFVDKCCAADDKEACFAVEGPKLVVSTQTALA
Sequence of Concanavalin-A (Canavalia ensiformis) (P02866 whole entry, looked up): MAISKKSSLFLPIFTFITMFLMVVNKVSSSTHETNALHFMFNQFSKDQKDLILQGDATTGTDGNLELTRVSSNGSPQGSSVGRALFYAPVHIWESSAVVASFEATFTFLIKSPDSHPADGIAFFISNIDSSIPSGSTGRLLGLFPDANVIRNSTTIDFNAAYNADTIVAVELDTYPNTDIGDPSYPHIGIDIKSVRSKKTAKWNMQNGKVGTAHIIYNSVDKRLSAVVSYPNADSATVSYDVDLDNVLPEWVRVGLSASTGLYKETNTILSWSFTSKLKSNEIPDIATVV
Sequence of Focal adhesion kinase 1 (Homo sapiens) (Q05397 whole entry, looked up): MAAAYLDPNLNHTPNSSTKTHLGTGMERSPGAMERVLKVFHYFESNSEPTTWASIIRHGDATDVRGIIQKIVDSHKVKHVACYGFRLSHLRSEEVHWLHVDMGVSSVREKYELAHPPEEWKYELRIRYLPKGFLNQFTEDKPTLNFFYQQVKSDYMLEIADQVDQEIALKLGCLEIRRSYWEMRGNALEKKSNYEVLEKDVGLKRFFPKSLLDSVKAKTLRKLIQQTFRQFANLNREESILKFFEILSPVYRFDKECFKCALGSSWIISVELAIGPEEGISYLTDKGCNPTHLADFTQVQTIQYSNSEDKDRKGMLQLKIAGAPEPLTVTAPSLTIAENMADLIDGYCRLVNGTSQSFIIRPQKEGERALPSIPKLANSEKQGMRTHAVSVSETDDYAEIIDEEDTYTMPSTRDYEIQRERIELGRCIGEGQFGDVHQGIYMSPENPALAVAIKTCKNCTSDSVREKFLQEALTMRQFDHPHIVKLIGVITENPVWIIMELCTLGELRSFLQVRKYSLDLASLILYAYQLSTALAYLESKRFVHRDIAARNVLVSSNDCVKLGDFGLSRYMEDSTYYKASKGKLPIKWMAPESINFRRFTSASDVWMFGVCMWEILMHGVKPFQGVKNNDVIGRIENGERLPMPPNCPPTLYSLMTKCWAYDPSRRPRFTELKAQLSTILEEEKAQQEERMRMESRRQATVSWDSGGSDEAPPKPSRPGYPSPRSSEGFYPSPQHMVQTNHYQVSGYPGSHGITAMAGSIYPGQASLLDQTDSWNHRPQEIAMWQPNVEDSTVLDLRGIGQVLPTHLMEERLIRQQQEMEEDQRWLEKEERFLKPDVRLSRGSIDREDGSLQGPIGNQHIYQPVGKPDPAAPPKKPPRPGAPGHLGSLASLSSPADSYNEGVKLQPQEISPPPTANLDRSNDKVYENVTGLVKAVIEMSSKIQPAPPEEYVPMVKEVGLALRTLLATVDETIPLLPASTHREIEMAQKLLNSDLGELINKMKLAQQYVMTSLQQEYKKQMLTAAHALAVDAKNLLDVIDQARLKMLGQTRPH
Sequence of Fibroblast growth factor 2 (Homo sapiens) (P09038 whole entry, looked up): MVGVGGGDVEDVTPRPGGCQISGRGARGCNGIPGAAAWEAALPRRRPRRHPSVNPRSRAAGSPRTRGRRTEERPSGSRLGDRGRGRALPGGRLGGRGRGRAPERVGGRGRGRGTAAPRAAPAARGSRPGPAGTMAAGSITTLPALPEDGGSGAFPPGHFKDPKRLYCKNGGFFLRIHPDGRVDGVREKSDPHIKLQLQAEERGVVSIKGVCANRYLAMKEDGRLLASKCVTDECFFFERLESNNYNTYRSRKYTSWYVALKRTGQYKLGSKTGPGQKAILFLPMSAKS
Sequence of Follistatin (Homo sapiens) (P19883 whole entry, looked up): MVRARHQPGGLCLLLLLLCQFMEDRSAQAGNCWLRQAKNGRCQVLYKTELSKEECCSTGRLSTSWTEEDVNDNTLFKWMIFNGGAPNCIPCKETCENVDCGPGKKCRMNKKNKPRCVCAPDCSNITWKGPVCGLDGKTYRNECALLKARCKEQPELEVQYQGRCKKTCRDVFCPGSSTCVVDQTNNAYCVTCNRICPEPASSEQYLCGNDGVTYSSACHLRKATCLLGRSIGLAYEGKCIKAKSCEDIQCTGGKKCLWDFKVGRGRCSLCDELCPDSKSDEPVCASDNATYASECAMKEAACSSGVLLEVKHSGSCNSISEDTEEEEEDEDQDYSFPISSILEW

SMILES	composite z-score (Albumin (Bos taurus))	composite Z-score [1]	composite z-score [2]	composite z-score [3]	composite z-score [4]	composite z-score [5]	composite z-score [6]	composite z-score (Sam68 (KHDRBS1))	composite z-score [7]	composite z-score [8]	composite z-score [9]	composite z-score [10]	composite z-score [11]	composite z-score [12]	composite z-score [13]	composite z-score [14]	z-score [15]	composite z-score (Lefty1)	composite z-score [16]	z-score [17]
CCOC(=O)C1=CCC(c2cc3ccccc3[nH]2)N(S(=O)(=O)c2ccccc2[N+](=O)[O-])C1 (stereo not given)	0.476	4.63 (inactive)	0.051	-0.188	0.674	2.37	0.375	0.644	0.0846	0.558	0.584	1.2	0.501	0.0547	0.574	-0.103	1.05	0.306	0.896	-0.0781 (inactive)
COC(=O)[C@@]1(Cc2ccc(OC)cc2)[C@H]2c3cc(C(=O)N4CCCC4)n(CCc4ccc(OC)c(Br)c4)c3C[C@H]2CN1C(=O)c1ccccc1	1.01	-0.004 (inactive)	0.0305	0.162	0.895	2.78	1.11	0.251	0.257	-0.234	1.66	1.16	0.946	0.406	-0.533	-0.381	0.914	-1.13	0.345	0.626 (inactive)
COCCOC(=O)N1C(=O)[C@@]2(c3cc(C#CC4(O)CCCCCC4)ccc31)[C@H](C(=O)N1CCc3cc(OC)c(OC)cc3C1)[C@H]1C(=O)O[C@H](c3ccccc3)[C@H](c3ccccc3)N1[C@@H]2c1ccc(O)cc1	0.609	0.413 (inactive)	0.163	0.0012	0.638	1.58	0.773	1.29	0.34	1.16	2.17	1.23	0.427	0.853	1.26	1.1	-0.791	0.594	0.972	-0.604 (inactive)
COc1cccc(C[C@H]2C[C@@H](CO[Si](C(C)C)(C(C)C)C(C)C)N3C(=O)[C@@]4(C(C)=O)O[C@@]23[C@@H]2C(=O)N(C)C(=O)[C@@H]24)c1	0.166	0.544 (inactive)	-0.231	-0.118	0.0137	0.332	-0.316	0.984	0.908	0.117	-0.265	0.681	0.0669	0.529	0.897	1.25	0.189	1.4	0.326	0.768 (inactive)
COC(=O)[C@@]1(Cc2ccc(F)cc2)[C@H]2c3cc(C(=O)N(C)C)n(CCN4CCOCC4)c3C[C@H]2CN1C(=O)c1ccccc1	0.851	-0.34 (inactive)	0.296	0.739	0.39	2.08	0.0192	-0.0247	-0.361	0.618	1.65	1.19	1.14	0.32	-0.0389	-0.708	0.147	-0.0199	0.331	2.64 (inactive)
C=CCC(OC(C)=O)[C@@H]1[C@@H](N(Cc2cccc3ccccc23)C(=O)c2ccc(-c3ccccc3)cc2)c2cc(OCCCO)ccc2N1C(=O)c1ccc2ccccc2n1 (stereo not given in full)	0.192	-0.0401 (inactive)	0.119	-0.0639	0.0528	0.181	0.649	0.464	0.41	-0.288	0.112	0.263	0.0785	0.677	0.537	-0.0329	-0.0419	0.752	0.922	0.222 (inactive)
CN(C)CCCC[C@@H]1NC(=O)[C@H]2C[C@@H](C(=O)O)[C@@H](c3cccc(OCCO)c3)N2C1=O	-0.468	0.666 (inactive)	0.601	0.124	0.816	0.699	0.0206	0.524	0.941	0.931	3.17	-0.209	0.239	0.564	1.4	0.977	1.29	1.45	0.734	-1.9 (inactive)
C=CC[C@]1(C(=O)OC)N=C(c2ccc(OCCCO)cc2)O[C@H]1c1ccccc1N=[N+]=[N-]	-0.899	0.0557 (inactive)	0.734	0.26	0.429	2.87	0.198	1.3	1.14	1.09	3.65	1.21	1.01	0.266	1.43	1.78	-0.674	1.12	0.291	-11 (active)
CN1C(=O)[C@]2(CCC(=O)OC(C)(C)C)N=C(c3ccc(OCCCO)cc3)O[C@@H]2c2ccccc21	0.272	0.0786 (inactive)	-0.117	-0.12	0.709	2.69	-0.313	1.28	0.149	1.12	1.2	1.23	0.488	0.95	1.44	1.55	1.85	0.853	0.182	-2.79 (inactive)
